Drawing on PubChem BioAssay (NCATS), this text covers Potency for 35 compounds.

Results filed as inconclusive are left out. Entries that show only a call come without a potency. Active and inactive are the calls of the source. The call rests on the fitted dose curve; in most records, active means well fitted curve in the direction sought with a large enough effect; inconclusive means small, poorly fitted or top-dose-only effect, or another doubt; inactive means no such curve, though single readings can be large; an effect the other way counts as inactive or inconclusive.

Sequence of Luciferin 4-monooxygenase (Photinus pyralis) (P08659 whole entry, looked up): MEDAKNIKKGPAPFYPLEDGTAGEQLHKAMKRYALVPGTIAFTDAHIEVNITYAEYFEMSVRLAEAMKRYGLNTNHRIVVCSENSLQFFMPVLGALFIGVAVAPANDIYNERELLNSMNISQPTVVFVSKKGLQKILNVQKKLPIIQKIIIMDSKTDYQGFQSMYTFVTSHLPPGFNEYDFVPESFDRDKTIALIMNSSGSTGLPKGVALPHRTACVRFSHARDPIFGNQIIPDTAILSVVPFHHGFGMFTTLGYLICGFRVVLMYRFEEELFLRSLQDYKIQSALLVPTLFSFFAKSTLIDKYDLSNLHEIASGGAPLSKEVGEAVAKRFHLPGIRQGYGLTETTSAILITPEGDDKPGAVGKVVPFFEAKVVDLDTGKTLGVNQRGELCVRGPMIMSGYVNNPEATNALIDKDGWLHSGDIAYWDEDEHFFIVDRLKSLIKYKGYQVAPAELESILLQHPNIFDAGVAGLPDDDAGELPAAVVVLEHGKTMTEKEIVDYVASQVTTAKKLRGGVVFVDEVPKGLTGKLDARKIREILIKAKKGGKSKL

One test has as its target Luciferin 4-monooxygenase (Photinus pyralis) (UniProt P08659). In words: Biochemical firefly luciferase enzyme assay for NPC (AID 624030).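 Further: purified P. pyralis luciferase at 10 nM with luciferin and ATP substrate; nearly all actives have a fitted effect of over 70% in size.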 As to conditions: purified P. pyralis luciferase, luminescence, 5 min; series mostly up to 58.6 µM. The method, boiled down:
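Direct inhibition of firefly luciferase enzyme (10 nM final, 50 mM Tris Acetate) assessed by luminescence within 5 minutes. Percent activity scaled between DMSO and PTC124 positive control, with concentration-effect curves classified by fit quality and response.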
For the compound `CN1C(=O)CN=C(c2ccccc2)c2cc([N+](=O)[O-])ccc21`, the Potency result was “inactive”.

Turning to `CCC1(c2ccccc2)CCC(=O)NC1=O` (stereo unspecified), the Potency entry is “inactive”.

For the compound `C[N+](C)(C)CCOC(=O)C(O)(c1ccccc1)c1ccccc1`, the Potency entry was “inactive”.

Regarding `NC(=O)OCCCc1ccccc1`, the Potency entry is “inactive”.

For the compound `NC(=O)CN1CCCC1=O`, the Potency entry is “inactive”.

Consider `Oc1ccc2[nH]cc(CCCCN3CC=C(c4ccccc4)CC3)c2c1`, for which the Potency result is “inactive”.

Take `Clc1ccc(CO/N=C(\Cn2ccnc2)c2ccc(Cl)cc2Cl)c(Cl)c1`: the Potency result is “inactive”.

As for `Cc1c(Cl)c(=O)oc2cc(OP(=O)(OCCCl)OCCCl)ccc12`, the Potency result was “inactive”.

For `CCC1(CC)C(=O)NC(=O)NC1=O`, the Potency entry is “inactive”.

In the case of `O=C(O)c1nn(Cc2ccc(Cl)cc2Cl)c2ccccc12`, the Potency result is “inactive”.

Take `C[C@]12Cc3nonc3C[C@@H]1CC[C@@H]1[C@@H]2CC[C@@]2(C)[C@H]1CC[C@]2(C)O`: the Potency entry was “inactive”.

As to `CCCCCCCCCCCC[N+](C)(C)CCOc1ccccc1`, the Potency result is “inactive”.

Consider `COC(=O)C1=CCCN(C)C1`, for which the Potency result was “inactive”.

With `CC(C)[N+](C)(CCC(C(N)=O)(c1ccccc1)c1ccccc1)C(C)C`, the Potency entry was “inactive”.

For the compound `CC(Cc1ccccc1)NCc1ccccc1Cl` (stereo unspecified), the Potency result is “inactive”.

For `C[C@]12CC[C@H]3[C@@H](CC=C4C[C@@H](O)CC[C@@]43C)[C@@H]1CC[C@@H]2O`, the Potency result is “inactive”.

Turning to `CN1CCc2cc(Cl)c(O)cc2[C@H]2c3ccccc3CC[C@@H]21`, the Potency entry was “inactive”.

For `C#C[C@]1(O)CC[C@H]2[C@@H]3CCC4=CC(=O)CCC4=C3C=C[C@@]21CC`, the Potency result was “inactive”.

System in another test: not listed separately
In words: S16 Schwann cell viability assay (CellTiter-Glo assay) (AID 624031). Further: nearly all actives have a fitted effect of over 70% in size. Further: potency means the concentration at half of the fitted maximal effect. As to conditions: S16 rat Schwann cells viability, 24 h; series mostly up to 57.5 µM. In outline:
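Native S16 rat Schwann cells, 500-750 cells/well in DMEM with 10% FBS, dosed with compound after overnight culture and incubated 24h at 37 degree Celsius/5% CO2. Viability by CellTiter-Glo luminescence; % activity normalized to no-cell wells and DMSO-treated cells.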
For the compound `CN1C(=O)CN=C(c2ccccc2)c2cc([N+](=O)[O-])ccc21`, the Potency entry is “inactive”.

`CCC1(c2ccccc2)CCC(=O)NC1=O` (stereo unspecified): the Potency result was “inactive”.

On to `C[N+](C)(C)CCOC(=O)C(O)(c1ccccc1)c1ccccc1`, for which the Potency result was “inactive”.

As to `NC(=O)OCCCc1ccccc1`, the Potency entry is “inactive”.

With `NC(=O)CN1CCCC1=O`, the Potency result was “inactive”.

Turning to `Oc1ccc2[nH]cc(CCCCN3CC=C(c4ccccc4)CC3)c2c1`, the Potency entry was “inactive”.

On to `Clc1ccc(CO/N=C(\Cn2ccnc2)c2ccc(Cl)cc2Cl)c(Cl)c1`, for which the Potency result was “inactive”.

For the compound `Cc1c(Cl)c(=O)oc2cc(OP(=O)(OCCCl)OCCCl)ccc12`, the Potency result is “inactive”.

In the case of `CCC1(CC)C(=O)NC(=O)NC1=O`, the Potency entry was “inactive”.

For `O=C(O)c1nn(Cc2ccc(Cl)cc2Cl)c2ccccc12`, the Potency entry was “inactive”.

`O=C1NCN(c2ccccc2)C12CCN(CCCC(c1ccc(F)cc1)c1ccc(F)cc1)CC2`: the Potency is 22.8 µM (active).

Take `CCCCCCCCCCCC[N+](C)(C)CCOc1ccccc1`: the Potency is 32.2 µM (active).

With `COC(=O)C1=CCCN(C)C1`, the Potency entry is “inactive”.

For `CC(C)[N+](C)(CCC(C(N)=O)(c1ccccc1)c1ccccc1)C(C)C`, the Potency result was “inactive”.

As for `CC(Cc1ccccc1)NCc1ccccc1Cl` (stereo unspecified), the Potency result is “inactive”.

System in another test: not listed separately
As to the kind of experiment: S16 Schwann cell PMP22 intronic element firefly luciferase assay (AID 624032). Further: nearly all actives have a fitted effect of over 30% in size. Further: potency means the concentration at half of the fitted maximal effect. As to conditions: S16 rat Schwann cells, PMP22 element FLuc, 24 h; series mostly up to 57.5 µM. The method, boiled down: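 Luciferase reporter of PMP22 intronic-element expression in stably transfected S16 rat Schwann cells, read by ONE-Glo luminescence after 24 h compound exposure at 37 C. Activity scaled between DMSO (0%) and positive-control PTC124; concentration-effect curves quality-classified.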
In the case of `CN1C(=O)CN=C(c2ccccc2)c2cc([N+](=O)[O-])ccc21`, the Potency result was “inactive”.

With `NC(N)=NN=C(/C=C/c1ccc([N+](=O)[O-])o1)/C=C/c1ccc([N+](=O)[O-])o1`, the Potency was 7.21 µM (active).

With `CCC1(c2ccccc2)CCC(=O)NC1=O` (stereo unspecified), the Potency result is “inactive”.

For `C[N+](C)(C)CCOC(=O)C(O)(c1ccccc1)c1ccccc1`, the Potency result was “inactive”.

`CN(C)C(=S)SC(=S)N(C)C`: the Potency was 2.87 µM (active).

On to `NC(=O)OCCCc1ccccc1`, for which the Potency result was “inactive”.

With `NC(=O)CN1CCCC1=O`, the Potency entry is “inactive”.

As to `Oc1ccc2[nH]cc(CCCCN3CC=C(c4ccccc4)CC3)c2c1`, the Potency was 9.07 µM (active).

For `Clc1ccc(CO/N=C(\Cn2ccnc2)c2ccc(Cl)cc2Cl)c(Cl)c1`, the Potency is 32.2 µM (active).

Consider `Cc1c(Cl)c(=O)oc2cc(OP(=O)(OCCCl)OCCCl)ccc12`, for which the Potency was 12.8 µM (active).

Consider `COC(=O)C1=C(C)NC(C)=C(C(=O)OC)C1c1ccccc1[N+](=O)[O-]`, for which the Potency was 18.1 µM (active).

On to `O=c1cc(CO)occ1O`, for which the Potency is 16.1 µM (active).

Turning to `CC(C)(C)C(=O)C(Oc1ccc(Cl)cc1)n1ccnc1` (stereo unspecified), the Potency is 2.03 µM (active).

Consider `COc1cc(C(=S)N2CCOCC2)ccc1O`, for which the Potency is 5.1 µM (active).

Regarding `CCC1(CC)C(=O)NC(=O)NC1=O`, the Potency entry was “inactive”.

Turning to `O=C(O)c1ccc(OCCCOc2ccc(C(=O)O)cc2)cc1`, the Potency result was “inactive”.

In the case of `Cc1cccc(C)c1NC(=O)CN1CCCC1`, the Potency was 8.09 µM (active).

With `CN1CCN(c2cc3c(nn2)Oc2ccccc2N3C)CC1`, the Potency entry is “inactive”.

`O=C(Oc1cccc2cccnc12)c1ccccc1`: the Potency is 9.07 µM (active).

For the compound `CCCCCCCCCCCCCCCC[n+]1ccccc1`, the Potency was 10.2 µM (active).

With `O=C(O)c1nn(Cc2ccc(Cl)cc2Cl)c2ccccc12`, the Potency entry is “inactive”.

In the case of `C[C@]12Cc3nonc3C[C@@H]1CC[C@@H]1[C@@H]2CC[C@@]2(C)[C@H]1CC[C@]2(C)O`, the Potency is 14.4 µM (active).

Take `CC1CCc2cc(F)cc3c(=O)c(C(=O)O)cn1c23` (stereo unspecified): the Potency entry is “inactive”.

Turning to `NC(=O)NNc1ccccc1`, the Potency entry is “inactive”.

For `CCCCCCCCCCCC[N+](C)(C)CCOc1ccccc1`, the Potency is 25.6 µM (active).

For the compound `COC(=O)C1=CCCN(C)C1`, the Potency entry was “inactive”.

In the case of `CC(C)[N+](C)(CCC(C(N)=O)(c1ccccc1)c1ccccc1)C(C)C`, the Potency result was “inactive”.

Turning to `CCCCCCCCCCCCOCCOCCOCCOCCOCCOCCOCCOCCOCCO`, the Potency is 18.1 µM (active).

On to `CC(Cc1ccccc1)NCc1ccccc1Cl` (stereo unspecified), for which the Potency entry was “inactive”.

As to `C[C@]12CC[C@H]3[C@@H](CC=C4C[C@@H](O)CC[C@@]43C)[C@@H]1CC[C@@H]2O`, the Potency entry is “inactive”.

`CN1CCc2cc(Cl)c(O)cc2[C@H]2c3ccccc3CC[C@@H]21`: the Potency entry is “inactive”.

Consider `CN1C[C@H](C(=O)N[C@]2(C)O[C@@]3(O)[C@@H]4CCCN4C(=O)[C@H](Cc4ccccc4)N3C2=O)C[C@@H]2c3cccc4[nH]cc(c34)C[C@H]21`, for which the Potency was 25.6 µM (active).

Turning to `Clc1ccc2c(c1)CCc1cccnc1C2=C1CCNCC1`, the Potency is 28.7 µM (active).
